Results from PubChem BioAssay.
For some assays here: Measured potencies and affinities stand elsewhere. Activity calls are given as the source filed them. Unless noted, no rule for the calls is given here.

Tests used:
[1] = antimalarial activity against Dd2 strain (AID 2302;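 active = growth inhibition above 50% at the single 2 µM test dose, taken to imply half-maximal potency below 2 µM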;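 also: 0% = DMSO untreated growth and 100% = chloroquine plus artemisinin killed control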); settings: P. falciparum Dd2 in RBCs, LDH growth readout, 72 h; at 2 µM; active compounds read high
[2] = human hepatoma cell viability loss – ATP luminescence, cytotoxicity control for P. falciparum antimalarial project, primary screen (AID 2303;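 active = inhibition above 50%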;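 also: 0% = DMSO wells and 100% = digitonin-killed cells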); settings: HepG2 viability, 24-48 h, at 10 µM, active compounds read high
[3] = target: L-lactate dehydrogenase (Plasmodium falciparum (isolate CDC / Honduras)) (UniProt Q27743); assay: PfLDH activity inhibition – cell lysate, 3D7 strain, counter-screen for P. falciparum growth inhibition project (AID 2304);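 also: 0% = vehicle and 100% = reference inhibitor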; settings: P. falciparum 3D7 crude extract, LDH APAD/NBT absorbance; at 2 µM; active compounds read high
[4] = inhibition of 3D7 malaria parasite growth – strain 3D7 (AID 2306);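 also: 0% = DMSO wells and 100% = chloroquine plus artemisinin control wells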; settings: P. falciparum 3D7 erythrocytic growth, LDH absorbance, 72 h; at 2 µM; active compounds read high
[5] = target: Calcium-dependent protein kinase 1 (Plasmodium falciparum (isolate 3D7)) (UniProt P62344); assay: PfCDPK1 kinase inhibitors, biochemical, TCAMS library (AID 1159585; cut-off not given, nearly all actives have IC50 up to about 0.98 µM;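 also: inhibitors leave more ATP so luminescence rises with inhibition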); settings: recombinant PfCDPK1, Kinase-Glo ATP depletion luminescence
[6] = target: Plasmodium falciparum protein kinase 6 (PK6, PF3D7_1337100) (UniProt Q8IDW1); assay: PfPK6 kinase inhibitors, biochemical, TCAMS library (AID 1159586); settings: recombinant PfPK6, Kinase-Glo ATP depletion luminescence
[7] = target: Protein kinase 7 (PK7), Plasmodium falciparum 3D7 (PF3D7_0213400) (UniProt Q7YTF7); assay: inhibition of Plasmodium PK7 catalytic activity – biochemical, TCAMS antimalarial set, Kinase-Glo luminescence (AID 1159587); settings: recombinant PfPK7, Kinase-Glo ATP depletion luminescence
[8] = target: Calcium-dependent protein kinase 4 (Plasmodium falciparum (isolate 3D7)) (UniProt Q8IBS5); assay: PfCDPK4 kinase inhibitors, biochemical, TCAMS library (AID 1159588; cut-off not given, nearly all actives have IC50 up to about 0.91 µM); settings: recombinant PfCDPK4, Kinase-Glo ATP depletion luminescence
Sequence of Calcium-dependent protein kinase 4 (Plasmodium falciparum (isolate 3D7)) (Q8IBS5 whole entry, looked up): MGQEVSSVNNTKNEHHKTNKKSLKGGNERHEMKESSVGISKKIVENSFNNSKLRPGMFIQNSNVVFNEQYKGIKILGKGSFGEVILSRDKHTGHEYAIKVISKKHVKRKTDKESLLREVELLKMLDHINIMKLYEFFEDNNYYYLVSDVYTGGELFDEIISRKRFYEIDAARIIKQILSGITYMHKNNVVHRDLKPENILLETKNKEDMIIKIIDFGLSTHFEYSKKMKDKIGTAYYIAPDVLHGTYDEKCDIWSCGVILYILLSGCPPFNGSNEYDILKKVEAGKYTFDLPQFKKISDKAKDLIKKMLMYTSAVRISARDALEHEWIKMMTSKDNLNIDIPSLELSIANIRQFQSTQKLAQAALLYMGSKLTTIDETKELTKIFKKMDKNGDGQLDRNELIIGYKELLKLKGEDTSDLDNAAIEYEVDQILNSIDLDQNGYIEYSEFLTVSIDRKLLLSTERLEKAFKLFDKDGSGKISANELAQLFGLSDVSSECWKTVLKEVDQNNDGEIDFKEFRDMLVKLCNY

Sequence of L-lactate dehydrogenase (Plasmodium falciparum (isolate CDC / Honduras)) (Q27743 whole entry, looked up): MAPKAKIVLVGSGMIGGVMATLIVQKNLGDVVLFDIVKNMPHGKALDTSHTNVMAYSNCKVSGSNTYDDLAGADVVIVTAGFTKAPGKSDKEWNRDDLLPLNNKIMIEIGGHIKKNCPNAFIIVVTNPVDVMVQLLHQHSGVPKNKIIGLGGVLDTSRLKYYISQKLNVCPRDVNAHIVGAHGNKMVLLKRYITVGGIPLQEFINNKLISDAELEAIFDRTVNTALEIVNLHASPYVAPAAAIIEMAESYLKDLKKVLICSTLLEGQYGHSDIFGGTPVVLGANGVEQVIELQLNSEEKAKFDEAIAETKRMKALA
Sequence of Plasmodium falciparum protein kinase 6 (PK6, PF3D7_1337100) (Q8IDW1 1-305): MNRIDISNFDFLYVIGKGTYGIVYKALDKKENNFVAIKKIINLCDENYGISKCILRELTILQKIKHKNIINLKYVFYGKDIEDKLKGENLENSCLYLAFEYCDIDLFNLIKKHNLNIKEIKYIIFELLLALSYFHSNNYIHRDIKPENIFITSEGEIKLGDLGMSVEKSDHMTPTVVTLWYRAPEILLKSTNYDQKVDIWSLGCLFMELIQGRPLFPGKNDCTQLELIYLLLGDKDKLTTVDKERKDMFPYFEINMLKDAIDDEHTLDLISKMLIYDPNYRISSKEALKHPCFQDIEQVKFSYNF
Sequence of Protein kinase 7 (PK7), Plasmodium falciparum 3D7 (PF3D7_0213400) (Q7YTF7 1-343): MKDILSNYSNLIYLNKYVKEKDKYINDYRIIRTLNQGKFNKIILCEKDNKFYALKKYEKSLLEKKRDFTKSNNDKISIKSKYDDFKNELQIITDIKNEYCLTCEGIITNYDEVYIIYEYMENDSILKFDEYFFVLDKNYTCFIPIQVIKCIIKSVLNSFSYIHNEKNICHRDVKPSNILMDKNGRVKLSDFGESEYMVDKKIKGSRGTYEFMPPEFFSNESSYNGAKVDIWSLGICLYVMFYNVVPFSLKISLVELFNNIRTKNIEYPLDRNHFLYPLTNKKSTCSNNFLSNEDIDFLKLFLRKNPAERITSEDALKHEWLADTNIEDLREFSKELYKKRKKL
Sequence of Calcium-dependent protein kinase 1 (Plasmodium falciparum (isolate 3D7)) (P62344 whole entry, looked up): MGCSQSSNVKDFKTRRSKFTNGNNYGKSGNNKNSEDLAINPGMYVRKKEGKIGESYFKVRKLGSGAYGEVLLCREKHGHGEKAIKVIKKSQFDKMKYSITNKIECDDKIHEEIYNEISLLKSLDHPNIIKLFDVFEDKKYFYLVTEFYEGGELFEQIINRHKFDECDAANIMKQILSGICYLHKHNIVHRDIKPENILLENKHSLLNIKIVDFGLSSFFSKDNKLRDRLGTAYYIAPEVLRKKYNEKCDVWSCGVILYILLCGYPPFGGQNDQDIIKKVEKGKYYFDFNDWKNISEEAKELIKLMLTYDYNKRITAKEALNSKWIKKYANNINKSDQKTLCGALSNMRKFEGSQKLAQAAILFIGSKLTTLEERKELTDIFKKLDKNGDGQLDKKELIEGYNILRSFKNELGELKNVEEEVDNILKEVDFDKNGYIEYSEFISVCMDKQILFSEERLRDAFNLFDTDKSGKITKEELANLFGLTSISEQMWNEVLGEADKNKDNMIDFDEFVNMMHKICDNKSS

CN1CCN(CC(=O)Nc2ccc(-c3cccc(-c4nc5ccc(C(F)(F)F)cc5[nH]4)c3)cc2)CC1
active: growth inhibition [1] 93% | growth inhibition [4] 101%
inactive: inhibition [2] 45% | inhibition [3] -5% | outcome [5] | outcome [6] | outcome [7] | outcome [8]

c1cc(CN2CCN(c3ccncc3)CC2)cc(-c2cccc(-c3nc4ccccc4[nH]3)c2)c1
active: growth inhibition [1] 98% | growth inhibition [4] 102%
inactive: inhibition [2] 35% | inhibition [3] 3% | outcome [5] | outcome [6] | outcome [7] | outcome [8]

COc1ccc(CN2CCN(C(=O)c3cccs3)CC2)c(O)c1
active: growth inhibition [4] 97%
inactive: growth inhibition [1] 2% | inhibition [2] 7% | inhibition [3] 2% | outcome [5] | outcome [6] | outcome [7] | outcome [8]

COc1ccc(Nc2nc(NC3CCCC3)cc(-c3ccc(OC)cc3)n2)cc1
inactive: growth inhibition [1] 15% | inhibition [2] 12% | inhibition [3] 2% | outcome [5] | outcome [6] | outcome [7] | outcome [8]
active: growth inhibition [4] 86%

CN1CCN(CCCSc2ccc3c(c2)ncn3-c2cc(OCc3ccccc3C(F)(F)F)c(C(N)=O)s2)CC1
active: growth inhibition [1] 86% | growth inhibition [4] 101%
inactive: inhibition [2] 28% | inhibition [3] 8% | outcome [5] | outcome [6] | outcome [7] | outcome [8]

C=C[C@H]1CN(CCCCCCC)CC[C@H]1CC(O)Cc1ccnc2cc(O)c(OC)cc12 (stereo partly specified)
active: growth inhibition [1] 59% | growth inhibition [4] 95%
inactive: inhibition [2] 7% | inhibition [3] 1% | outcome [5] | outcome [6] | outcome [7] | outcome [8]

O=C(Nc1cccc(CN2CCCN(Cc3ccsc3)CC2)c1)c1ccc(Cl)c(Cl)c1
inactive: growth inhibition [1] 20% | inhibition [2] 36% | inhibition [3] 4% | outcome [5] | outcome [6] | outcome [7] | outcome [8]
active: growth inhibition [4] 98%

NC(=O)c1ccccc1OCC(=O)Nc1cccc(-c2ccc(-c3nc4ccccc4[nH]3)cc2)c1
inactive: growth inhibition [1] 46% | inhibition [3] 4% | outcome [5] | outcome [6] | outcome [7] | outcome [8]
active: inhibition [2] 66% | growth inhibition [4] 95%

Cc1cccc2[nH]c(-c3ccc(-c4cccc(CNCCCN5CCCC5=O)c4)cc3)nc12
active: growth inhibition [4] 96%
inactive: growth inhibition [1] 3% | inhibition [2] 6% | inhibition [3] -8% | outcome [5] | outcome [6] | outcome [7] | outcome [8]

Cn1cccc1C(=O)C(=O)Nc1ccc(-c2ccc(-c3nc4ccc(F)cc4[nH]3)cc2)cc1
inactive: growth inhibition [1] 33% | inhibition [2] 44% | inhibition [3] -3% | outcome [5] | outcome [6] | outcome [7] | outcome [8]
active: growth inhibition [4] 92%

O=C(O)C1Cc2c([nH]c3ccccc23)C(c2ccc(Cl)cc2Cl)N1 (stereo unspecified)
inactive: inhibition [2] 7% | inhibition [3] 0% | outcome [5] | outcome [6] | outcome [7] | outcome [8]
active: growth inhibition [1] 100% | growth inhibition [4] 91%

Cc1nc2ccc3nc(NC(=O)c4ccno4)sc3c2s1
inactive: inhibition [2] 6% | inhibition [3] 1% | outcome [5] | outcome [6] | outcome [7] | outcome [8]
active: growth inhibition [1] 97% | growth inhibition [4] 99%

Cc1nc(N2CCC(C)CC2)c2c3c(sc2n1)CCCC3
inactive: growth inhibition [1] 39% | inhibition [2] 13% | inhibition [3] 1% | outcome [5] | outcome [6] | outcome [7] | outcome [8]
active: growth inhibition [4] 93%

COc1cc(OC)cc(-c2nn(-c3ccc([N+](=O)[O-])cc3Cl)c(=S)n2CC2CCCO2)c1 (stereo unspecified)
inactive: inhibition [2] 5% | inhibition [3] 0% | outcome [5] | outcome [6] | outcome [7] | outcome [8]
active: growth inhibition [1] 98% | growth inhibition [4] 98%

Cc1ccc(Cc2cnc(CN3CCCCC3)c(O)c2)cc1
inactive: inhibition [2] 4% | inhibition [3] 1% | outcome [5] | outcome [6] | outcome [7] | outcome [8]
active: growth inhibition [1] 75% | growth inhibition [4] 93%

COc1ccc(Cc2cnc3nc(N)nc(N)c3c2C)cc1
inactive: inhibition [3] -2% | outcome [5] | outcome [6] | outcome [7] | outcome [8]
active: growth inhibition [1] 96% | inhibition [2] 65% | growth inhibition [4] 90%

CC[C@H]1CN(Cc2cccc(O)c2)CC[C@H]1CCCc1ccnc2ccc(O)cc12
active: growth inhibition [1] 98% | growth inhibition [4] 103%
inactive: inhibition [2] 14% | inhibition [3] 4% | outcome [5] | outcome [6] | outcome [7] | outcome [8]

O=c1cc(NCCCNCc2csc(Br)c2Sc2ccc(Cl)cc2)[nH]c2ccccc12
active: growth inhibition [1] 83% | growth inhibition [4] 95%
inactive: inhibition [2] 5% | inhibition [3] 7% | outcome [5] | outcome [6] | outcome [7] | outcome [8]

COc1ccccc1N(C)CCNc1cc(C)nc(Nc2ccc(C)cc2)n1
inactive: growth inhibition [1] 25% | inhibition [2] 9% | inhibition [3] 0% | outcome [5] | outcome [6] | outcome [7] | outcome [8]
active: growth inhibition [4] 93%

COc1ccc2ncc(F)c(CCN3C[C@H](CNCc4ccc5oc(=O)ccc5c4)[C@H](O)C3)c2n1
inactive: growth inhibition [1] 6% | inhibition [2] 18% | inhibition [3] 3% | outcome [5] | outcome [6] | outcome [7] | outcome [8]
active: growth inhibition [4] 89%

Cc1ccc(Nc2nccc(NCC(O)c3cccc(C)c3)n2)cc1 (stereo unspecified)
active: growth inhibition [4] 90%
inactive: growth inhibition [1] 23% | inhibition [2] 22% | inhibition [3] 0% | outcome [5] | outcome [6] | outcome [7] | outcome [8]

Cc1ccc(/C=C/C(=O)N2CCC(CCN3CCC(c4c[nH]c5ccccc45)CC3)CC2)cc1C
active: inhibition [2] 50% | growth inhibition [4] 94%
inactive: growth inhibition [1] 5% | inhibition [3] -2% | outcome [5] | outcome [6] | outcome [7] | outcome [8]

COc1ccc(N2CCN(CCc3ccc(NC(=O)c4ccc([N+](=O)[O-])cc4)cc3)CC2)c(OC)c1
active: growth inhibition [4] 83%
inactive: growth inhibition [1] 0% | inhibition [2] 45% | inhibition [3] 1% | outcome [5] | outcome [6] | outcome [7] | outcome [8]

C=C(C)CSc1nc2c(c(=O)n1CCc1ccccc1)C1(CCCC1)Cc1ccccc1-2
active: growth inhibition [1] 80% | growth inhibition [4] 101%
inactive: inhibition [2] 14% | inhibition [3] -5% | outcome [5] | outcome [6] | outcome [7] | outcome [8]

CN(C)c1ccc(CN2CCC(CNC(=O)c3cc(-c4cccc(F)c4)cs3)C2)cc1 (stereo unspecified)
active: growth inhibition [4] 96%
inactive: growth inhibition [1] 13% | inhibition [2] 48% | inhibition [3] 0% | outcome [5] | outcome [6] | outcome [7] | outcome [8]

CN(C)CC(O)C(c1ccccc1)c1cccc(Br)c1 (stereo unspecified)
active: growth inhibition [4] 98%
inactive: growth inhibition [1] 9% | inhibition [2] 22% | inhibition [3] -8% | outcome [5] | outcome [6] | outcome [7] | outcome [8]

CCCNC(=O)C1Cc2c([nH]c3cc(Br)ccc23)C2(CCN(CCc3ccccc3)CC2)N1 (stereo unspecified)
active: growth inhibition [4] 92%
inactive: growth inhibition [1] 26% | inhibition [2] 15% | inhibition [3] -1% | outcome [5] | outcome [6] | outcome [7] | outcome [8]

O=C(Nc1cccc(-c2nn3ccccc3c2-c2ccnc(Nc3ccccc3)n2)c1)c1cc(F)ccc1F
inactive: inhibition [2] 8% | inhibition [3] 0% | outcome [5] | outcome [6] | outcome [7] | outcome [8]
active: growth inhibition [1] 75% | growth inhibition [4] 98%

O=C(Nc1cccc(Oc2ccccc2)c1)N[C@H]1CCN(Cc2ccc(OCCCN3CCCCC3)cc2)C1
inactive: inhibition [3] -2% | outcome [5] | outcome [6] | outcome [7] | outcome [8]
active: growth inhibition [1] 70% | inhibition [2] 94% | growth inhibition [4] 101%

O=C1c2ccccc2C(=O)N1c1ccc(S(=O)(=O)N2CCOCC2)cc1
active: growth inhibition [4] 94%
inactive: growth inhibition [1] -1% | inhibition [2] -1% | inhibition [3] 3% | outcome [5] | outcome [6] | outcome [7] | outcome [8]

CN1CCCN(c2ccnc3cc4c(cc23)N(C(=O)c2ccc(Cl)cc2)CC4)CC1
inactive: growth inhibition [1] 0% | inhibition [2] 0% | inhibition [3] 4% | outcome [5] | outcome [6] | outcome [7] | outcome [8]
active: growth inhibition [4] 100%

COc1ccc(-c2nnc(Sc3ccc(C#N)c([N+](=O)[O-])c3)n2CC(C)C)cc1
inactive: inhibition [2] 3% | inhibition [3] 4% | outcome [5] | outcome [6] | outcome [7] | outcome [8]
active: growth inhibition [1] 78% | growth inhibition [4] 97%

O=C(NCCCCN1CCC(c2ccc3c(c2OCc2ccccn2)CCCC3)CC1)c1ccc(NC(=O)c2ccc(Cl)cc2)cc1
inactive: inhibition [2] 31% | inhibition [3] -3% | outcome [5] | outcome [6] | outcome [7] | outcome [8]
active: growth inhibition [1] 70% | growth inhibition [4] 101%

NC1CCN(Cc2ccc(-c3cccc(-c4nc5ccccc5[nH]4)c3)cc2)C1 (stereo unspecified)
active: growth inhibition [4] 98%
inactive: growth inhibition [1] -3% | inhibition [2] 19% | inhibition [3] 5% | outcome [5] | outcome [6] | outcome [7] | outcome [8]

CCCn1cnc2cc(C(=O)Nc3ccc(-c4cccc(CN(C)C)c4)cc3)ccc2c1=O
active: growth inhibition [4] 95%
inactive: growth inhibition [1] 6% | inhibition [2] 26% | inhibition [3] -6% | outcome [5] | outcome [6] | outcome [7] | outcome [8]

Cn1cc(C(=O)Nc2cccc(-c3cccc(-c4nc5ccc(F)cc5[nH]4)c3)c2)n(C)c1=O
active: growth inhibition [1] 50% | growth inhibition [4] 98%
inactive: inhibition [2] 15% | inhibition [3] -1% | outcome [5] | outcome [6] | outcome [7] | outcome [8]

N#Cc1ccc(-c2ccc(C(=O)NCCCCN3CCC(c4cc(Br)c5c(c4OCC(N)=O)CCCC5)CC3)cc2)cc1
inactive: inhibition [2] 23% | inhibition [3] 6% | outcome [5] | outcome [6] | outcome [7] | outcome [8]
active: growth inhibition [1] 89% | growth inhibition [4] 100%
